# Measured values published in PubChem BioAssay.
# “And” between values parts separate entries of the source, which are not always exact repeats. Equal values may be shown once. The source made the active and inactive calls.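 How the source made its calls, unless noted: active means thallium flux through the channel raised or lowered by more than 3 SD from vehicle-only wells, actives on both sides; inactive means the rest.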
# How the values were obtained:
# [1] = signal quenchers or enhancers, Cy5 substrate/SSB – biochemical, NIH Clinical Collection, E. coli SSB, artefact control for HCV NS3 helicase inhibitor project (AID 743268; call rule not given here); details: Cy5-oligo bound E. coli SSB, fluorescence interference
# [2] = tested on: Hepatitis C virus NS3 helicase; experiment: blockers of NS3h binding to DNA – biochemical, fluorescence polarization, NIH Clinical Collection, primary screen (AID 743270; call rule not given here); details: NS3 helicase binding to Cy5-dT15 DNA, stronger effect = higher value, concentration not given here
# [3] = target: Single-stranded DNA-binding protein (Escherichia coli (strain K12)) (UniProt P0AGE0); experiment: SSB-ssDNA binding inhibitors – biochemical, fluorescence polarization, NIH Clinical Collection, counter-screen for HCV NS3 helicase inhibitor project (AID 743271; in the data active means inhibition above about 28%); details: E. coli SSB-DNA binding, stronger effect = higher value, concentration not given here
# [4] = compounds distorting NS3 helicase fluorescence signal – biochemical, NIH Clinical Collection, artefact control for HCV NS3 helicase inhibitor project (AID 743272; call rule not given here;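 further: HCV NS3 helicase with a Cy5 labelled single stranded DNA probe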); details: fluorescence interference counterscreen, HCV NS3 helicase assay; stronger effect = lower value
# [5] = target: 6-phosphogluconate dehydrogenase, decarboxylating (Homo sapiens) (UniProt P52209); experiment: inhibition of human phosphogluconate dehydrogenase – biochemical, recombinant enzyme, NADPH absorbance, primary screen (AID 1159550;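 active means at least 20% inhibition of 6-phosphogluconate dehydrogenase activity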); details: recombinant 6PGD, NADPH absorbance 341 nm; at 10 µM; stronger effect = higher value
# [6] = modulation of C. elegans fzo-1 (AID 1259413; call rule not given here;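 further: fzo-1 mutant C. elegans worms in liquid wells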); details: C. elegans fzo-1 modulator screen, mean read-out; stronger effect = higher value
# [7] = EMT-state selective cytotoxicity in co-culture – imaging, PC-3E GFP, TEM4-18 mCherry, primary screen (AID 1345086;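 active means compounds killing one labelled cell type while sparing the other, by normalised counts and ratio limits, not self-fluorescent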;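 on all read-outs here: cells exposed to compound for 72 h before imaging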;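 on red/green cell ratio (normalised): normalised mesenchymal count divided by normalised epithelial count so high means epithelial killing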); details: PC-3E GFP / TEM4-18 mCherry co-culture, imaging cell counts, at 1 µM; for red/green cell ratio (normalised): actives lie on both sides, counts scaled to control wells, 1 = unselective
# [8] = MELAS cybrid and Rieske KO viability enhancers – cell-based, MELAS cybrids, Rieske KO mouse fibroblasts, CellTiter-Glo, primary screen (AID 1508586;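 active means mean z-score across replicates of 1.96 or higher in either the MELAS or the Rieske mutant cell line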;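 further: z relative to plate mean and SD of compound and empty wells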); details: low glucose
# [9] = target: Mitogen-activated protein kinase 7 (Homo sapiens) (UniProt Q13164); experiment: Gal4-ERK5 driven luciferase induction – cell-based, HTS, primary screen (AID 1508626;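 active means luciferase signal above three times the same-plate solvent-only control wells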;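 further: luciferase driven by Gal4-ERK5 fusion binding five Gal4 sites before minimal TATA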); details: HeLa Gal4-ERK5 transactivation, 18 h, at 5 µM, stronger effect = higher value
# [10] = galactose survival enhancers in mitochondrial complex I cybrids – cell-based, galactose medium, ATP luminescence, primary screen (AID 1645843;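 active means z-score of at least 1.8 in each of two replicates, scored against plate mean and spread of sample wells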;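 further: positive z means more ATP and so rescue of galactose-driven cybrid death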); details: complex I mutant cybrid cells, 72 h, stronger effect = higher value
# [11] = tested on: F380Y; experiment: BK channel mutant inhibitors and activators – cell-based, U2OS BacMam, thallium flux, beta subunits, selectivity assay, profiling panel (AID 1259406); details: U2OS BacMam BK variants, at 30 µM;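 further: initial slope of Thallos dye fluorescence rise after thallium is added; log ratio against the mean of 0.3% DMSO vehicle wells on the same plate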
# [12] = tested on: F380Y/beta1; experiment: as above; details: U2OS BacMam BK variants, at 30 µM
# [13] = tested on: F380Y/beta2Delta; experiment: as above; details: U2OS BacMam BK variants, at 30 µM
# [14] = target: Calcium-activated potassium channel subunit alpha-1 (Homo sapiens) + Leucine-rich repeat-containing protein 26 (Homo sapiens) (UniProt Q12791+Q2I0M4); experiment: as above; details: U2OS BacMam BK variants, F380Y/Slo1WT/gamma1, at 30 µM
# [15] = tested on: R275C; experiment: as above; details: U2OS BacMam BK variants, at 30 µM
# [16] = tested on: R275C/beta1; experiment: as above; details: U2OS BacMam BK variants, at 30 µM
# [17] = tested on: R275C/beta2Delta; experiment: as above; details: U2OS BacMam BK variants, at 30 µM
# [18] = viability loss with induced miR-34 in A549 – imaging, A549 dox-inducible miR-34, nuclei and caspase counts, primary screen (AID 1347080;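 active means compounds whose cell count with miR-34 switched on is under 0.7 times the count with it off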); details: A549 miR-34 inducible, Hoechst nuclei count, 48 h
# [19] = P. berghei load reduction in hepatocytes – cell-based, HepG2, luciferase luminescence, HepG2 viability, primary screen (AID 624349; in the data active means parasite load remaining mostly below about 12%, no sharp cut-off; inactive means mostly above about 10%;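 further: 100% = mean of DMSO negative control wells on the same plate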); details: P. berghei liver stage in HepG2, luciferase luminescence, concentration not given here; parasite load remaining: stronger effect = lower value; viability: measured here: HepG2 viability without parasites
# [20] = measured here: epithelial PC-3E GFP cell survival
# [21] = measured here: mesenchymal TEM4-18 mCherry cell survival
# [22] = MELAS cybrid survival, CellTiter-Glo 48 h, stronger effect = higher value
# [23] = Rieske KO mouse fibroblast survival, CellTiter-Glo 72 h
# [24] = stronger effect = lower value, cell number ratio, induced over uninduced
# [25] = measured here: relative caspase fold change +Dox/-Dox
# [26] = measured here: total cells with miR-34 induction, stronger effect = lower value
# [27] = measured here: total cells without miR-34 induction
# Chain of Mitogen-activated protein kinase 7 (Homo sapiens) (Q13164 whole entry, looked up, the tested form may be a part): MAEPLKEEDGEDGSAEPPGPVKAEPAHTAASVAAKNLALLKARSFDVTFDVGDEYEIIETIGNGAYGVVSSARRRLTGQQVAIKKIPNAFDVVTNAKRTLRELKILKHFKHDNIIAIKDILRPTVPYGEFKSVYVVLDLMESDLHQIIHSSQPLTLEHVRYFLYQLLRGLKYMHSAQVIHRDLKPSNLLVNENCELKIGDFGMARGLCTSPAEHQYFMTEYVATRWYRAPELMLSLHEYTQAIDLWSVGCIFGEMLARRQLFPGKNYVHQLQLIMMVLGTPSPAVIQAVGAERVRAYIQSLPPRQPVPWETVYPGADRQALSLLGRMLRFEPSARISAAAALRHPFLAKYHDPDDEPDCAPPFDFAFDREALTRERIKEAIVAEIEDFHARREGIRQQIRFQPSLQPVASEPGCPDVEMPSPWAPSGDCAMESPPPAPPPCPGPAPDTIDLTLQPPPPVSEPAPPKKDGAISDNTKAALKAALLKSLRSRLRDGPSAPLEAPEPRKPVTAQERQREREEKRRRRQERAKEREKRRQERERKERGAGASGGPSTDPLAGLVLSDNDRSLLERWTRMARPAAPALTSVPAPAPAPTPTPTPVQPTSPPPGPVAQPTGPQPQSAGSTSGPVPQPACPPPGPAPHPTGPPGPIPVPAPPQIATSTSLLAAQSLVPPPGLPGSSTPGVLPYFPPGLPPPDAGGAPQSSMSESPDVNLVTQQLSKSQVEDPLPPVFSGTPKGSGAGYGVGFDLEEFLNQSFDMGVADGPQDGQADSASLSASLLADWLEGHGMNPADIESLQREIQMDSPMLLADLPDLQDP
# Chain of Calcium-activated potassium channel subunit alpha-1 (Homo sapiens) + Leucine-rich repeat-containing protein 26 (Homo sapiens) (Q2I0M4 whole entry, looked up, one chain of several): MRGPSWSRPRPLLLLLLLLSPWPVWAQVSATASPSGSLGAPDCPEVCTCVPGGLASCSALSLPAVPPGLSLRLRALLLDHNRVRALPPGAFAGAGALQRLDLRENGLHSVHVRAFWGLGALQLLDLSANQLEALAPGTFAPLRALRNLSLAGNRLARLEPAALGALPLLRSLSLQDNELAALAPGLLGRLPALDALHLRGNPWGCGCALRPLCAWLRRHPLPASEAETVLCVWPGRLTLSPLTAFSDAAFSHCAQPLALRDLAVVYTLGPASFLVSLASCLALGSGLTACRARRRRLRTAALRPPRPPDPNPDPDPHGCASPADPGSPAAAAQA
# Chain of 6-phosphogluconate dehydrogenase, decarboxylating (Homo sapiens) (P52209 whole entry, looked up): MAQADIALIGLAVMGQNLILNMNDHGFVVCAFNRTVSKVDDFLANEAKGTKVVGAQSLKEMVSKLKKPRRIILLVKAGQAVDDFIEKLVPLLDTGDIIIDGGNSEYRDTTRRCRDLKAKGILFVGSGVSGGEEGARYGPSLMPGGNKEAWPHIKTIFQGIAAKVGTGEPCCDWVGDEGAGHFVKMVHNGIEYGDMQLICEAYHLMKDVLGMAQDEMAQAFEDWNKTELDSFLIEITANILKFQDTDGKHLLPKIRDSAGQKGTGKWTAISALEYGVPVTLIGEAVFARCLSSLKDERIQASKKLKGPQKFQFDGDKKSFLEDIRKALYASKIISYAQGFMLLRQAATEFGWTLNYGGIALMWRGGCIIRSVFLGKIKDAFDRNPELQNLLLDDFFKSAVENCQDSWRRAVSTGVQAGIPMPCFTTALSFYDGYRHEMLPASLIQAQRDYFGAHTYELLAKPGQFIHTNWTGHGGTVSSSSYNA
compound,measurement,setting,value
CC(=O)N=c1sc(S(N)(=O)=O)nn1C,fluorescence ratio,[1],1.01 (inactive)
same,inhibition,[2],-0.45% (inactive)
same,inhibition,[3],-3.53% (inactive)
same,fluorescence ratio,[4],1.03 (inactive)
same,inhibition,[5],18.8% (inactive)
same,mean signal,[6],273 (inactive)
same,red/green cell ratio (normalised),[7],1.22 (inactive)
same,normalised cell number,[7]; [20],0.92
same,normalised cell number,[7]; [21],1.12
same,z-score,[8]; [22],-0.23 (inactive) and 0.0575 (inactive)
same,z-score,[8]; [23],-0.175 and -0.724
same,luciferase signal,[9],80 AU (inactive)
same,z-score,[10],0.7 (inactive)
same,log fold change Tl+ flux,[11],0.00591 (inactive)
same,log fold change Tl+ flux,[12],-0.0785 (inactive)
same,log fold change Tl+ flux,[13],0.00714 (inactive)
same,log fold change Tl+ flux,[14],-0.0355 (inactive)
same,log fold change Tl+ flux,[15],0.00598 (inactive)
same,log fold change Tl+ flux,[16],-0.028 (inactive)
same,log fold change Tl+ flux,[17],-0.0276 (inactive)
C#C[C@]1(O)CC[C@H]2[C@@H]3CCC4=CC(=O)CC[C@@H]4[C@H]3CC[C@@]21C,fluorescence ratio,[1],0.96 (inactive)
same,inhibition,[2],1.36% (inactive)
same,inhibition,[3],3.34% (inactive)
same,fluorescence ratio,[4],0.96 (inactive)
same,inhibition,[5],-1.74% (inactive)
same,fold change,[18]; [24],0.992 (inactive) and 0.97 (inactive) and 0.797 (inactive)
same,fold change,[18]; [25],3.48 and 0.712 and 1.56
same,cell count,[18]; [26],9410 and 9190 and 8090
same,cell count,[18]; [27],9490 and 9470 and 10100
same,z-score,[8]; [22],0.108 (inactive) and 0.243 (inactive)
same,z-score,[8]; [23],0.0145 and -0.237
same,luciferase signal,[9],48 AU (inactive)
same,z-score,[10],-0.71 (inactive) and 0.54 (inactive)
same,log fold change Tl+ flux,[11],0.0234 (inactive)
same,log fold change Tl+ flux,[12],0.0886 (inactive)
same,log fold change Tl+ flux,[13],0.0279 (inactive)
same,log fold change Tl+ flux,[14],0.0181 (inactive)
same,log fold change Tl+ flux,[15],0.0301 (inactive)
same,log fold change Tl+ flux,[16],0.0324 (inactive)
same,log fold change Tl+ flux,[17],0.062 (inactive)
Cn1cc[nH]c1=S,fluorescence ratio,[1],1.03 (inactive)
same,inhibition,[2],-3.18% (inactive)
same,inhibition,[3],-5.05% (inactive)
same,fluorescence ratio,[4],1.03 (inactive)
same,inhibition,[5],-12.3% (inactive)
same,mean signal,[6],225 (inactive)
same,red/green cell ratio (normalised),[7],0.96 (inactive)
same,normalised cell number,[7]; [20],1.12
same,normalised cell number,[7]; [21],1.08
same,z-score,[8]; [22],-0.106 (inactive) and 0.275 (inactive) and 0.138 (inactive)
same,z-score,[8]; [23],0.1 and 0.646 and -0.619
same,luciferase signal,[9],92 AU (inactive)
same,z-score,[10],1.27 (inactive) and 0.25 (inactive)
same,log fold change Tl+ flux,[11],0.00366 (inactive)
same,log fold change Tl+ flux,[12],-0.0456 (inactive)
same,log fold change Tl+ flux,[13],-0.00456 (inactive)
same,log fold change Tl+ flux,[14],-0.014 (inactive)
same,log fold change Tl+ flux,[15],-0.00969 (inactive)
same,log fold change Tl+ flux,[16],-0.000997 (inactive)
same,log fold change Tl+ flux,[17],-0.0252 (inactive)
CCCc1nc(C(C)(C)O)c(C(=O)OCc2oc(=O)oc2C)n1Cc1ccc(-c2ccccc2-c2nn[nH]n2)cc1,parasite load remaining,[19],123% (inactive) and 56.6% (inactive) and 38.5% (inactive)
same,viability,[19],84.8% and 93.3% and 100%
same,inhibition,[5],-1.37% (inactive)
same,mean signal,[6],232 (inactive)
same,red/green cell ratio (normalised),[7],1.07 (inactive)
same,normalised cell number,[7]; [20],1.01
same,normalised cell number,[7]; [21],1.08
same,fold change,[18]; [24],0.993 (inactive) and 0.942 (inactive) and 0.929 (inactive)
same,fold change,[18]; [25],0.262 and 5.26 and 0.77
same,cell count,[18]; [26],7890 and 12500 and 10500
same,cell count,[18]; [27],7940 and 13300 and 11300
same,z-score,[8]; [22],-0.0808 (inactive) and -0.0697 (inactive) and -0.516 (inactive)
same,z-score,[8]; [23],-0.0525 and -0.445 and -0.184
same,luciferase signal,[9],116 AU (inactive)
same,z-score,[10],0.375 (inactive)
Nc1ccn([C@@H]2O[C@H](CO)[C@@H](O)C2O)c(=O)n1 (some centres not stated),parasite load remaining,[19],112% (inactive) and 32.3% (inactive)
same,viability,[19],77.2% and 77%
same,fluorescence ratio,[1],1 (inactive)
same,inhibition,[2],-5.15% (inactive)
same,inhibition,[3],-0.87% (inactive)
same,fluorescence ratio,[4],0.87 (inactive)
same,inhibition,[5],-3.33% (inactive)
same,mean signal,[6],259 (inactive)
same,fold change,[18]; [24],1.11 (inactive)
same,fold change,[18]; [25],1.22
same,cell count,[18]; [26],3020
same,cell count,[18]; [27],2720
same,z-score,[8]; [22],0.809 and -1.64 (inactive)
same,z-score,[8]; [23],2.19 and 0.364
same,luciferase signal,[9],88 AU (inactive)
same,z-score,[10],-1.98 (inactive)
same,log fold change Tl+ flux,[11],-0.0332 (inactive)
same,log fold change Tl+ flux,[13],0.0269 (inactive)
same,log fold change Tl+ flux,[14],0.0371 (inactive)
same,log fold change Tl+ flux,[15],0.00256 (inactive)
same,log fold change Tl+ flux,[16],-0.0266 (inactive)
same,log fold change Tl+ flux,[17],-0.0193 (inactive)
C=C1C2=CC(=O)O[C@@H](c3ccoc3)[C@]2(C)CCC1[C@@]1(C)C=CC(=O)C(C)(C)[C@@H]1CC(=O)OC (some centres not stated),inhibition,[5],1.03% (inactive)
same,red/green cell ratio (normalised),[7],1.06 (inactive)
same,normalised cell number,[7]; [20],1.13
same,normalised cell number,[7]; [21],1.2
CC(C)[N+]1(C)C2CCC1CC(OC(=O)C(CO)c1ccccc1)C2 (configuration not stated),parasite load remaining,[19],58.8% (inactive) and 74.5% (inactive)
same,viability,[19],98.1% and 77.4%
same,fluorescence ratio,[1],1.07 (inactive)
same,inhibition,[2],-3.18% (inactive)
same,inhibition,[3],-3.53% (inactive)
same,fluorescence ratio,[4],1.02 (inactive)
same,inhibition,[5],11.9% (inactive)
same,mean signal,[6],254 (inactive)
same,fold change,[18]; [24],0.921 (inactive) and 0.934 (inactive) and 0.97 (inactive)
same,fold change,[18]; [25],0.608 and 0.704 and 0.785
same,cell count,[18]; [26],10300 and 7770 and 8120
same,cell count,[18]; [27],11100 and 8310 and 8370
same,z-score,[8]; [22],0.162 (inactive)
same,z-score,[8]; [23],-0.136
same,z-score,[10],0.14 (inactive) and 0.88 (inactive)
same,log fold change Tl+ flux,[11],0.00902 (inactive)
same,log fold change Tl+ flux,[12],0.0263 (inactive)
same,log fold change Tl+ flux,[13],-0.00601 (inactive)
same,log fold change Tl+ flux,[14],0.0518 (inactive)
same,log fold change Tl+ flux,[15],0.0409 (inactive)
same,log fold change Tl+ flux,[16],-0.0331 (inactive)
same,log fold change Tl+ flux,[17],0.000928 (inactive)
CON=C(C(=O)NC1C(=O)N2C(C(=O)O)=C(COC(C)=O)CSC12)c1csc(N)n1 (configuration not stated),parasite load remaining,[19],73.2% (inactive)
same,viability,[19],130%
same,fluorescence ratio,[1],1.03 (inactive)
same,inhibition,[2],4.09% (inactive)
same,inhibition,[3],36.1% (active)
same,fluorescence ratio,[4],1.03 (inactive)
same,inhibition,[5],-1.56% (inactive)
same,fold change,[18]; [24],0.991 (inactive)
same,fold change,[18]; [25],2.86
same,cell count,[18]; [26],11400
same,cell count,[18]; [27],11500
same,z-score,[10],0.145 (inactive)
same,log fold change Tl+ flux,[11],-0.0263 (inactive)
same,log fold change Tl+ flux,[12],-0.0319 (inactive)
same,log fold change Tl+ flux,[13],0.0186 (inactive)
same,log fold change Tl+ flux,[14],-0.0048 (inactive)
same,log fold change Tl+ flux,[15],0.0263 (inactive)
same,log fold change Tl+ flux,[16],-0.0272 (inactive)
same,log fold change Tl+ flux,[17],-0.0298 (inactive)
